Measurements reported in PubChem BioAssay (NCATS).
Records with an inconclusive call do not appear. The source made the active and inactive calls. Unless noted, the call rests on the fitted dose curve; in most records, active means well fitted curve in the direction sought with a large enough effect; inconclusive means small, poorly fitted or top-dose-only effect, or another doubt; inactive means no such curve, though single readings can be large; an effect the other way counts as inactive or inconclusive.

Experiments:
[1] = S16 Schwann cell viability assay (CellTiter-Glo assay) (AID 624031);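 further: cellular ATP luminescence as a viability measure; plate controls were DMSO-treated cells for no effect and cell-free wells for full effect; nearly all actives have a fitted effect of over 70% in size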
How it was run: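 This viability control uses native rat S16 Schwann cells grown in DMEM plus 10% FBS. After a 24 h compound treatment at 37 °C, CellTiter-Glo luminescence reports ATP content, scaled against DMSO-treated and cell-free wells.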

[2] = S16 Schwann cell PMP22 intronic element beta-lactamase assay (AID 624044; calls by dose curve; further: nearly all actives have a fitted effect of over 15% in size; further: potency means the concentration at half of the fitted maximal effect;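 on ratio activity, negative = inhibition: 0% = DMSO and -100% = potassium clavulanate positive control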); details: S16 rat Schwann cells, PMP22 element beta-lactamase FRET, 24 h; ratio activity, negative = inhibition: at 38.3 µM (top of the series)
How it was run: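 Rat S16 Schwann cells with beta-Lac driven by a PMP22 intronic element, compound-treated 24 h at 37 °C. LiveBLAzer FRET B/G read: 460 nm normalized to potassium clavulanate vs DMSO; 535 nm FRET as viability; concentration-effect curves classified.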

[3] = tested on: 7G8; test: qHTS profiling for inhibitors of Plasmodium falciparum proliferation (AID 504749); further: nearly all actives have a fitted effect of over 60% in size; further: potency means the concentration at half of the fitted maximal effect;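 on activity, negative = inhibition: 0% = DMSO vehicle and full inhibition = artemisinin control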; details: P. falciparum in erythrocytes, SYBR Green DNA, 72 h; series mostly up to 28.7 µM
How it was run: (§1)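 Readout was DNA-dye fluorescence from lysed cultures, ex 485/em 535 nm. Parasitized red cells had grown 72 h with compound; data scaled between 0.29 uM artemisinin and DMSO wells and corrected using vehicle-only plates.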

[4] = tested on: CP201; test: as above; details: P. falciparum in erythrocytes, SYBR Green DNA, 72 h; series mostly up to 28.7 µM
How it was run: as §1

[5] = tested on: CP203; test: as above; details: P. falciparum in erythrocytes, SYBR Green DNA, 72 h; series mostly up to 28.7 µM
How it was run: as §1

[6] = tested on: CP215; test: as above; details: P. falciparum in erythrocytes, SYBR Green DNA, 72 h; series mostly up to 28.7 µM
How it was run: as §1

[7] = tested on: CP247; test: as above; details: P. falciparum in erythrocytes, SYBR Green DNA, 72 h; series mostly up to 28.7 µM
How it was run: as §1

[8] = tested on: CP266; test: as above; details: P. falciparum in erythrocytes, SYBR Green DNA, 72 h; series mostly up to 28.7 µM
How it was run: as §1

[9] = tested on: CP268; test: as above; details: P. falciparum in erythrocytes, SYBR Green DNA, 72 h; series mostly up to 28.7 µM
How it was run: as §1

[10] = tested on: CP291; test: as above; details: P. falciparum in erythrocytes, SYBR Green DNA, 72 h; series mostly up to 28.7 µM
How it was run: as §1

[11] = tested on: CP297; test: as above; details: P. falciparum in erythrocytes, SYBR Green DNA, 72 h; series mostly up to 28.7 µM
How it was run: as §1

[12] = tested on: CP305; test: as above; details: P. falciparum in erythrocytes, SYBR Green DNA, 72 h; series mostly up to 28.7 µM
How it was run: as §1

[13] = tested on: CP325; test: as above; details: P. falciparum in erythrocytes, SYBR Green DNA, 72 h; series mostly up to 28.7 µM
How it was run: as §1

[14] = tested on: CP335; test: as above; details: P. falciparum in erythrocytes, SYBR Green DNA, 72 h; series mostly up to 28.7 µM
How it was run: as §1

[15] = tested on: GB4; test: as above; details: P. falciparum in erythrocytes, SYBR Green DNA, 72 h; series mostly up to 28.7 µM
How it was run: as §1

[16] = tested on: ICS; test: as above; details: P. falciparum in erythrocytes, SYBR Green DNA, 72 h; series mostly up to 28.7 µM
How it was run: as §1

[17] = tested on: P93_24; test: as above; details: P. falciparum in erythrocytes, SYBR Green DNA, 72 h; series mostly up to 28.7 µM
How it was run: as §1

[18] = tested on: PAD; test: as above; details: P. falciparum in erythrocytes, SYBR Green DNA, 72 h; series mostly up to 28.7 µM
How it was run: as §1

[19] = tested on: PC26; test: as above; details: P. falciparum in erythrocytes, SYBR Green DNA, 72 h; series mostly up to 28.7 µM
How it was run: as §1

[20] = tested on: DIV17; test: as above; details: P. falciparum in erythrocytes, SYBR Green DNA, 72 h; series mostly up to 28.7 µM
How it was run: as §1

C[S+](C)CC[C@H](N)C(=O)O
inactive: Potency [1] | Potency [2] | Potency [3] | Potency [4] | Potency [5] | Potency [6] | Potency [7] | Potency [8] | Potency [9] | Potency [10] | Potency [11] | Potency [12] | Potency [13] | Potency [14] | Potency [15] | Potency [16] | Potency [17] | Potency [18] | Potency [19]

NC(=O)C1CC2(NC(=O)NC2=O)c2cc(F)ccc2O1 (stereo not given)
inactive: Potency [1] | Potency [3] | Potency [4] | Potency [5] | Potency [6] | Potency [7] | Potency [8] | Potency [9] | Potency [10] | Potency [11] | Potency [12] | Potency [13] | Potency [14] | Potency [20] | Potency [15] | Potency [16] | Potency [17] | Potency [18] | Potency [19]

CC(O)C1CCC2C3CCC4CC(O)CCC4(C)C3CCC12C (stereo not given)
inactive: Potency [1] | Potency [2] | Potency [3] | Potency [4] | Potency [5] | Potency [6] | Potency [7] | Potency [8] | Potency [9] | Potency [10] | Potency [11] | Potency [12] | Potency [13] | Potency [14] | Potency [20] | Potency [15] | Potency [16] | Potency [17] | Potency [18] | Potency [19]

C[C@@H]1CC2C3CCC4=CC(=O)C=C[C@]4(C)[C@@]3(F)[C@@H](O)C[C@]2(C)[C@@]1(O)C(=O)COC(=O)c1cccc(S(=O)(=O)O)c1 (stereo not given in full)
inactive: Potency [1] | Potency [4] | Potency [5] | Potency [6] | Potency [7] | Potency [8] | Potency [9] | Potency [10] | Potency [11] | Potency [12] | Potency [13] | Potency [14] | Potency [20] | Potency [15] | Potency [16] | Potency [17] | Potency [18] | Potency [19]

CC(=O)C1(O)Cc2c(O)c3c(c(O)c2C(OC2CC(N)C(O)C(C)O2)C1)C(=O)c1c(O)cccc1C3=O (stereo not given)
active: Potency [2] 0.0999 µM | Potency [3] 0.708 µM | Potency [7] 5.01 µM | Potency [8] 15.1 µM | Potency [14] 5.36 µM | Potency [20] 5.36 µM | Potency [15] 6.75 µM | Potency [16] 3.55 µM | Potency [17] 6.31 µM | Potency [18] 10 µM | Potency [19] 5.36 µM

CCCCCOC(=O)Nc1nc(=O)n(C2O[C@H](C)[C@@H](O)[C@@H]2O)cc1F (stereo not given in full)
inactive: Potency [1] | Potency [2] | Potency [3] | Potency [4] | Potency [5] | Potency [6] | Potency [8] | Potency [9] | Potency [10] | Potency [11] | Potency [12] | Potency [13] | Potency [14] | Potency [20] | Potency [15] | Potency [16] | Potency [17] | Potency [18] | Potency [19]

CCCCC(=O)O[C@]1(C(=O)CO)CCC2C3CCC4=CC(=O)CCC4(C)C3C(O)CC21C (stereo not given in full)
inactive: Potency [1] | Potency [4] | Potency [5] | Potency [6] | Potency [7] | Potency [8] | Potency [9] | Potency [10] | Potency [11] | Potency [12] | Potency [13] | Potency [14] | Potency [20] | Potency [15] | Potency [17] | Potency [18] | Potency [19]
active: ratio activity, negative = inhibition [2] -11.9% | Potency [3] 12.6 µM

C[C@]12C=CC(=O)N[C@@H]1CC[C@@H]1C2CC[C@]2(C)C(C(=O)Nc3cc(C(F)(F)F)ccc3C(F)(F)F)CC[C@@H]12 (stereo not given in full)
inactive: Potency [2] | Potency [4] | Potency [5] | Potency [7] | Potency [8] | Potency [13] | Potency [17] | Potency [18] | Potency [19]
active: Potency [3] 2 µM | Potency [14] 3.79 µM | Potency [16] 3.16 µM

COc1ccc2cc1Oc1cc3c(cc1OC)CC[N+](C)(C)C3Cc1ccc(cc1)Oc1c(OC)c(OC)cc3c1C(C2)[N+](C)(C)CC3 (stereo not given)
inactive: Potency [1] | Potency [2] | Potency [3] | Potency [4] | Potency [5] | Potency [6] | Potency [9] | Potency [10] | Potency [11] | Potency [12] | Potency [13] | Potency [14] | Potency [20] | Potency [15] | Potency [16] | Potency [17] | Potency [18] | Potency [19]

C[C@@H](O)[C@@H]1C(=O)N2C(C(=O)O)=C([C@H]3CCCO3)S[C@H]12
inactive: Potency [1] | Potency [2] | Potency [3] | Potency [5] | Potency [6] | Potency [7] | Potency [8] | Potency [9] | Potency [10] | Potency [11] | Potency [12] | Potency [13] | Potency [14] | Potency [20] | Potency [15] | Potency [16] | Potency [17] | Potency [18] | Potency [19]

CCC(=O)O[C@]1(C(=O)CCl)[C@@H](C)CC2C3C[C@H](F)C4=CC(=O)C=CC4(C)[C@@]3(F)C(O)CC21C (stereo not given in full)
inactive: Potency [2]
active: Potency [3] 1.58 µM | Potency [6] 10.7 µM | Potency [7] 12.6 µM | Potency [9] 12 µM | Potency [10] 13.5 µM | Potency [11] 10.7 µM | Potency [12] 12 µM | Potency [13] 16.9 µM | Potency [14] 10.7 µM | Potency [20] 4.26 µM | Potency [15] 7.57 µM | Potency [16] 2.82 µM | Potency [17] 10 µM | Potency [18] 3.98 µM | Potency [19] 12 µM

C[N+]12CCCC[C@@H]1CCC(=C(c1cccs1)c1cccs1)C2 (stereo not given in full)
inactive: Potency [1] | Potency [2]
active: Potency [3] 7.94 µM | Potency [5] 16.9 µM | Potency [6] 15.1 µM | Potency [7] 10 µM | Potency [9] 15.1 µM | Potency [10] 15.1 µM | Potency [12] 10.7 µM | Potency [14] 12 µM | Potency [20] 10.7 µM | Potency [15] 7.57 µM | Potency [17] 7.94 µM | Potency [18] 11.2 µM | Potency [19] 15.1 µM
